Source: the OligoGym collection

target: WFIKKN1; experiment: pooled miR-30 sensor sort-seq; sequence = guide strand; settings: shRNA
Also: reference of the scale not given here.

Sequence	sensor-assay potency score (higher = more potent)
TTCTTGACGCGCTTCTCGCTGG	-0.797
TTGCCATACATCTGATCAGGGC	-0.931
TTGTAGAGCACCAGCTGCCCGA	-1.47
TCATCCTTGAGCACGTCCTCGA	-0.412
AAGAACTTGAGGCCCATCTTGT	-0.385
TTGACGCGCTTCTCGCTGGCGG	-0.83
TCTCTCGCTGGTGACTCTGCTT	-0.761

target: WIZ; experiment: as above; settings: shRNA

Sequence	sensor-assay potency score (higher = more potent)
TATTTGTTCAGGCTTCAGCTTC	-1.07
TTGAGGATCTCTCGCAGTGTGT	-1.29
TTTGGAGAAGTTCATCTCCAGG	-1.49
TTCAAATTTGTTGATGTTCTGC	0.0401
TTCTTCTTGAGGATCTCTCGCA	-0.31
TTGACAAGTGATGTCTGGGGGG	-0.32
TTCTCGAAGAACTCGCCGCAGA	-0.9
TTGGCCTTGACCTCTGCTGGGA	-0.479
TTTGTTGATGTTCTGCCGCTGG	-0.379
AATTCCACCTCACAGAACCTGC	-1.06
TCTTCTTGAGGATCTCTCGCAG	-0.0721
TTCTGCTGTAGGTCATTGGTGT	-0.0622

target: WNK4; experiment: as above; settings: shRNA

Sequence	sensor-assay potency score (higher = more potent)
TTTCCTCGTACATCTCGGGGGC	-0.103
TTTTCTGTAGTGTCTGTAGTGT	0.147
TTTTCCTCGTACATCTCGGGGG	0.127
TTTCTGTAGTGTCTGTAGTGTT	-0.643
TACACCGTCTTGAAGGAGCCAC	-0.497
TTGTTGATCAGAAAGCATCAGA	-0.592
TCAAACTTGAGGTATCGGCCAT	-0.186
TAGTTCATCCACACTGGGCTGG	-0.183
TTCTGTAGTGTCTGTAGTGTTT	-0.833
ATTGTCGCACTTGAGATCCCGG	-0.626
TACTTTTCCTCGTACATCTCGG	-0.00694
TTGAGGTATCGGCCATCGGGGG	-1.54

target: WNT16; experiment: as above; settings: shRNA

Sequence	sensor-assay potency score (higher = more potent)
TTCTTTGTCACTAAACATCTGT	-0.0723
TTTACATTAAAATACATCCTTA	-0.353
TAAAATATAATAAATATCCAGG	-0.303
TAACAGTTGAAACTGATCTGTG	0.0469
TTAACAGTTGAAACTGATCTGT	-0.124
TTAACTTTTCAACATCTTCTAT	-0.546
TAACTTTTCAACATCTTCTATC	-0.48
TTCTTTACAAAACACTGTCTTT	-0.946
TTTCTTATCTTCTACACAGTAG	-0.455
